ChEMBL document CHEMBL4513216, “Probing the Open Global Health Chemical Diversity Library for Multistage-Active Starting Points for Next-Generation Antimalarials” (ACS Infect Dis, 2020)
The whole screen tested about 69,000 compounds, of which about 8,600 (12%) showed an effect of 50% or more. The entries come from a sample that favours strong results as a whole.

These compounds were tested on Plasmodium berghei (assay: Screen against P. berghei liver stage (PbLuc), transformed with Luciferase, at 10uM). Conditions: tested at 10 uM.
Format: functional, HepG2

| Structure (SMILES) | INHIBITION [%] |
| --- | --- |
| Cc1ccc(-c2nc(CN3CCN(C(=O)C4CC4)CC3)cs2)o1 | -34 |
| CCc1nc(CNC2CCN(S(C)(=O)=O)CC2)cs1 | 28.3 |
| Cc1c(NC(=O)CN2CCC(Oc3cnccn3)CC2)cnn1C | 0.696 |
| Cc1nn(C)c(C)c1CC(=O)N1CCc2nnc(N(C)C)cc2C1 | 42.65 |
| CCCC(=O)NC1CCCN(c2cncc(Br)c2)C1 (centres undefined) | 55.4 |
| CNc1cc2c(nn1)CCN(C(=O)c1cc(F)cc(F)c1)C2 | 17.7 |
| O=C(O)c1ccccc1-n1cnc(CN2CCCc3ccccc32)c1 | 23 |
| CCCS(=O)(=O)N1CCC2(CN(c3cnn(C)c3)C(=O)CN2C)C1 (centres undefined) | 21.6 |
| CC(=O)NCC(=O)N1CCOC2(CCCN(c3cccnc3)C2)C1 (centres undefined) | 6.8 |
| COCc1ccc(C(=O)NS(=O)(=O)c2ccc3c(c2)CCC(=O)N3)cc1 | 61.8 |
| Cc1cccc(CN2CCC(n3cc(CCO)nn3)CC2)c1C | 53.3 |
| CC(c1cccnc1)N1CCN(CCO)CC1 (centres undefined) | 60 |
| Cc1cccc(CN2CCCC3(CCN(CC(=O)N(C)C)C3=O)C2)n1 (centres undefined) | 27.6 |
| COc1ccc(C(=O)C2CCCN(c3cc(OC)ncn3)C2)c(C)c1 (centres undefined) | 91.8 |
| Cn1cncc1-c1nnc([C@H]2CCN(CC3CCCCC3)C2)o1 | -17.1 |
| O=C(N[C@@H]1CN(Cc2ccoc2)C[C@@H]2CCCO[C@@H]21)C1CCC1 | 72 |
| CN(C)C(=O)c1c[nH]nc1C1CCN(S(=O)(=O)c2ccccc2)CC1 | -36.4 |
| Fc1ccc(NCc2ccncc2)c(OC(F)F)c1 | 73.2 |
| COc1ccc(CN2C[C@H]3CCC[C@@H](CN(C)C4CC4)[C@H]3C2)cn1 | -15.3 |
| COc1ccc(F)c(CN2CCCC(O)(CNC3CCCCC3)C2=O)c1 (centres undefined) | 4.48 |
| COCCN1CCc2cc(C(=O)O)c(-c3ccoc3)nc2CC1 | 42.7 |
| Cc1cccc(N2CCN(C(=O)c3c(C)nn(C)c3C)CC2)c1C | 54.8 |
| Cn1cc(CN2CC[C@@H](NS(C)(=O)=O)[C@@H]2Cc2cccnc2)cn1 | 54.4 |

| Structure (SMILES) | INHIBITION [%] |
| --- | --- |
| c1cnc2c(c1)cc([C@@H]1CCCO1)n2CCN1CCCCC1 | 38.8 |
| CC1=N[C@@]2(CC[C@@H]3CN(C(=O)NCc4cccc(F)c4)C[C@@H]32)C(=O)N1 | 75.4 |
| Cn1cc(CCC(=O)N2C[C@@H]3CC[C@H]2CN(Cc2cccnc2)C3)cn1 | 40.2 |
| CN(C)c1nc2c(c(N(C)Cc3n[nH]c4c3CCCC4)n1)CCNCC2 | 70.2 |
| O=C1NCCN1C1CCN(CC(O)c2ccccc2F)CC1 (centres undefined) | 0.45 |
| CN1CC(=O)N(c2cccc(F)c2)CC12CCN(CCO)C2 (centres undefined) | 21.8 |
| CC(C)N(Cc1ccccc1)C(=O)c1cc(C2CCCN2C)ccn1 (centres undefined) | -18.9 |
| Cc1nc(CN(C)Cc2cnc(N3CCOCC3)s2)no1 | 32.1 |
| CC(CO)NS(=O)(=O)c1cccc(C(C)C)c1 (centres undefined) | 26.6 |
| Cc1nc(CCCNC(=O)c2cc(F)ccc2O)n[nH]1 | 46.6 |
| Nc1ncccc1CN1CCOCC1CC(=O)NCc1ccccn1 (centres undefined) | 47.6 |
| CCc1noc(C)c1C(=O)NCC(c1ccc(C)cc1)N(C)C (centres undefined) | -25.4 |
| COCC(=O)N1CCc2ccc(=O)n(CC3CC3)c2CC1 | -13.2 |
| COc1ccccc1C1CCCN1CC(=O)N1CCC(C(N)=O)CC1 (centres undefined) | 34 |
| Cc1noc(C[C@@H]2COC[C@H]3CN(S(=O)(=O)C4CC4)C[C@@H]23)n1 | 24.9 |
| CN(C)C(=O)COC[C@]12COC[C@H]1CN(CC1CCC1)C2 | -11.1 |
| CN(C)C(=O)CN1CCC2(CCN(S(C)(=O)=O)CC2)C1=O | 18.6 |
| CNc1ncc(C(=O)N2CCC(CCc3ccccc3)CC2)cn1 | -25.2 |
| Cc1ccc(-n2nc3n(c2=O)CCN(C(=O)c2ccc(Cl)cc2)C3)cc1 | 15.9 |
| COCCNC(=O)c1ccc2c(=O)n3c(nc2c1)CCN(C)CC3 | -48.5 |
| Cc1nc(CN(C)C2CCN(Cc3nc4ccccc4n3C)C2)no1 (centres undefined) | 48.2 |
| Cc1[nH]ccc1C(=O)N1CCN(C)C2(CCC(=O)N(C)CC2)C1 (centres undefined) | -2.39 |
| C[C@@H]1CN(C(=O)c2nc3sccn3c2-c2ncc[nH]2)C[C@H](C)O1 | 11.3 |

| Structure (SMILES) | INHIBITION [%] |
| --- | --- |
| COCC1CN(Cc2ccc(F)cc2)Cc2nnn(CC3CC3)c21 (centres undefined) | -9.54 |
| COCCC(=O)N1CCC2(CCCN2Cc2ccccc2)C1 (centres undefined) | -22.5 |
| COCCS(=O)(=O)Cc1nnnn1-c1ccccc1 | 26.9 |
| Cc1ccc(Cn2c(=O)[nH]c3cccnc3c2=O)cc1 | -5.64 |
| O=C(C1CC(=O)N(C2CC2)C1)N1CCC(Oc2ccccc2Cl)CC1 (centres undefined) | -6.88 |
| O=C(CCn1cncn1)NCCOc1cccc(Cl)c1 | 10.7 |
| Cn1nc(CN2CCCCC2)c2c1CN(Cc1ccoc1)C2 | 11.3 |
| NC(=O)C1CCCN1Cc1nccn1CC(F)(F)F (centres undefined) | 30.9 |
| OCCN(Cc1ccncc1)CC1(c2ccc(Cl)cc2)CCCC1 | 18.3 |
| COc1ccc2c(c1)OCC(Cc1ccc(C)nc1N)C2 (centres undefined) | 57.2 |
| COc1ccc2c3c1CN(C(=O)N(C)C)CC3=CC(C)(C)CO2 | 25.3 |
| O=S(=O)(C1CC1)N1CCCn2cnc(COc3cccnc3)c2C1 | -4.26 |
| Cc1cc(CN2CCC(CNS(=O)(=O)c3ccc(Br)s3)CC2)c(C)o1 | 79 |
| CC(C)C1CN(S(=O)(=O)C2CC2)CCCN1Cc1ccc(F)cc1 (centres undefined) | 45.6 |
| COc1ccccc1C1CNCCN1C(C)=O (centres undefined) | 9.98 |
| CCCN(Cc1ccc(OC)nc1)Cc1ccccc1OC | 37.8 |
| CC(C)CNC(=O)CNC(=O)NC(c1nccs1)C1CC1 (centres undefined) | 8.59 |
| CN1CCC(c2nc3ccc(-c4ccccc4)cn3n2)CC1 | -15.7 |
| CNc1nccnc1C1CN(Cc2ccc(OCC(=O)O)cc2)CCO1 (centres undefined) | 26.7 |
| CCOc1cc(F)ccc1NC(=O)NCC(c1cnn(C)c1)N(C)C (centres undefined) | 44.9 |
| c1cc(CN2CCC(n3cc(CN4CCCC4)nn3)CC2)cs1 | 42.1 |
| COc1ncc(NCc2ccsc2)cc1C(N)=O | 32.2 |
| Cc1noc(CCCC(=O)NCC2CCS(=O)(=O)C2)n1 (centres undefined) | -7.35 |
